Data from PubChem BioAssay.
The source made the active and inactive calls.

What was measured:
[1] = target: Albumin (Bos taurus) (UniProt P02769); assay: compounds binding labelled BSA control protein – biochemical, small-molecule microarray, Alexa647 label, 635/667 nm fluorescence, artefact control for SMM control protein annotation, profiling panel (AID 1118); conditions: BSA-A647 binding, fluorescence 635 nm, higher = more signal;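 note: score merges 667 nm emission intensity and signal-to-noise per printed compound spot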
Chain of Albumin (Bos taurus) (P02769 whole entry, looked up): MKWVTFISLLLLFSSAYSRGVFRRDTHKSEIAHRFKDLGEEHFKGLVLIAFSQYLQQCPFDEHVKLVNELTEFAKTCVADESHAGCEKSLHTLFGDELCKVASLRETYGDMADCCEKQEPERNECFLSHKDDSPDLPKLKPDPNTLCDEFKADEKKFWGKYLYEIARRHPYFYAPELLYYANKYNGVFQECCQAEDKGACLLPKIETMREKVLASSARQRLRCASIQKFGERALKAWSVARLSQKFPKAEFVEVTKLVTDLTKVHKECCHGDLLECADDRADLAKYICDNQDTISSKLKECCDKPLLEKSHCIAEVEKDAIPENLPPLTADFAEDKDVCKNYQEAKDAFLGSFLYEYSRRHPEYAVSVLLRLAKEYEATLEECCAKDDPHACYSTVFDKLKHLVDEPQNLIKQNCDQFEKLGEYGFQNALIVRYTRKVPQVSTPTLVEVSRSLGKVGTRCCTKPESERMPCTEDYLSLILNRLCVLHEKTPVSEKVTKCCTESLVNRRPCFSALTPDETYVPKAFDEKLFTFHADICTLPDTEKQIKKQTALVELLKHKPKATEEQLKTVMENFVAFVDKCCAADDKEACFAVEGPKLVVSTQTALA

[2] = probe aXIP binding to arrayed compounds – biochemical, NeuroSMM set, 635/667 nm fluorescence, primary screen (AID 1119); conditions: small-molecule microarray, higher = more signal, called active from +8 up or from −8 down;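 note: probe is the protein aXip251-270 applied at 1 µg/mL to compound-printed slides; binding of probe to printed compounds measured as 667 nm fluorescence plus signal to noise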
[3] = probe aNOTCH3 binding on compound microarray – biochemical, small-molecule microarray, 635/667 nm fluorescence, primary screen (AID 1120); conditions: higher = more signal;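 note: probe is a biotin-tagged antibody raised against NOTCH3 rather than NOTCH3 protein; score merges spot fluorescence near 667 nm with spot signal to noise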
[4] = probe aNOTCH2 binding on compound microarray – biochemical, small-molecule microarray, 635/667 nm fluorescence, primary screen (AID 1121); conditions: higher = more signal;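 note: score merges feature fluorescence read at 667 nm with its signal to noise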
[5] = target: Carbonic anhydrase 2 (Homo sapiens) (UniProt P00918); assay: compounds binding carbonic anhydrase 2 – biochemical, small-molecule microarray, Alexa647-labelled CAII, profiling panel (AID 1122); conditions: CAII-A647 binding fluorescence, higher = more signal
[6] = COS7 lysate on small-molecule microarray, probe aHis, 635 nm (AID 1123); conditions: COS7 cell lysate, fluorescence, higher = more signal;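 note: z-score combines 667nm fluorescence intensity with signal-to-noise per printed compound spot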
[7] = probe aLAP1 signal on lysate-treated microarray – cell lysate, small-molecule microarray, COS7 lysate, primary screen (AID 1124); conditions: probe aLAP1, fluorescence, higher = more signal;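 note: lysate comes from COS7 cells expressing LAP1 and is applied at 0.3 µg/mL; score merges spot fluorescence near 667 nm with signal-to-noise over triplicate slides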
[8] = test system: Sam68 (KHDRBS1); assay: compounds binding KHDRBS1 protein – biochemical, small-molecule microarray, 635 nm fluorescence, primary screen (AID 1125); conditions: higher = more signal;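 note: score merges 667 nm channel intensity with signal to noise over triplicate slides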
[9] = test system: Chordin-like protein 2 (CHRDL2); assay: compounds binding chordin-like 2 – biochemical, small-molecule microarray, 635 nm fluorescence, primary screen (AID 1126); conditions: fluorescence 635 nm, higher = more signal;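 note: printed compound slides probed with Chrdl2 protein at 4 µg/mL for 1 h at 4 C; score merges 667 nm emission intensity with signal to noise over three replicate slides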
[10] = target: Concanavalin-A (Canavalia ensiformis) (UniProt P02866); assay: compounds binding concanavalin A lectin – biochemical, small-molecule microarray, Alexa647 label, 635 nm, artefact control for SMM control protein annotation, primary screen (AID 1127); conditions: ConA-A647 binding fluorescence, higher = more signal;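 note: z combines 667 nm emission intensity with signal-to-noise across three replicate slides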
Chain of Concanavalin-A (Canavalia ensiformis) (P02866 whole entry, looked up): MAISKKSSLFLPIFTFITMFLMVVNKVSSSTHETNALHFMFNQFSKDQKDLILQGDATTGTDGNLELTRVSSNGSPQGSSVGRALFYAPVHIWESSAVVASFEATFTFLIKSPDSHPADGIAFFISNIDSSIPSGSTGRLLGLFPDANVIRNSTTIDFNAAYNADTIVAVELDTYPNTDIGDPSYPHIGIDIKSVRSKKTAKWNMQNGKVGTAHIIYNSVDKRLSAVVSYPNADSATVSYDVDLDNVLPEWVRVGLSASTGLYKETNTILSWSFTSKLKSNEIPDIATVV

[11] = compounds binding Alexa647 anti-His antibody – biochemical, small-molecule microarray, 635 nm fluorescence, artefact control for SMM control protein annotation, primary screen (AID 1128); conditions: higher = more signal;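 note: score merges feature fluorescence with signal-to-noise for each printed compound spot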
[12] = test system: Human papillomavirus type 1a E7 protein (residues 1-88); assay: HPV1a E7 small-molecule binders, primary screen, biochemical, small-molecule microarray, residues 1-88, 635 nm (AID 1129); conditions: small-molecule microarray binding, fluorescence 635 nm; higher = more signal
[13] = target: Focal adhesion kinase 1 (Homo sapiens) (UniProt Q05397); assay: PTK2 protein binding on printed compound slides – biochemical, small-molecule microarray, 635/667 nm fluorescence, BSA, DTT, primary screen (AID 1130); conditions: 635 nm fluorescence, higher = more signal;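 note: composite of spot emission at 667 nm and signal to noise over triplicate slides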
Chain of Focal adhesion kinase 1 (Homo sapiens) (Q05397 whole entry, looked up): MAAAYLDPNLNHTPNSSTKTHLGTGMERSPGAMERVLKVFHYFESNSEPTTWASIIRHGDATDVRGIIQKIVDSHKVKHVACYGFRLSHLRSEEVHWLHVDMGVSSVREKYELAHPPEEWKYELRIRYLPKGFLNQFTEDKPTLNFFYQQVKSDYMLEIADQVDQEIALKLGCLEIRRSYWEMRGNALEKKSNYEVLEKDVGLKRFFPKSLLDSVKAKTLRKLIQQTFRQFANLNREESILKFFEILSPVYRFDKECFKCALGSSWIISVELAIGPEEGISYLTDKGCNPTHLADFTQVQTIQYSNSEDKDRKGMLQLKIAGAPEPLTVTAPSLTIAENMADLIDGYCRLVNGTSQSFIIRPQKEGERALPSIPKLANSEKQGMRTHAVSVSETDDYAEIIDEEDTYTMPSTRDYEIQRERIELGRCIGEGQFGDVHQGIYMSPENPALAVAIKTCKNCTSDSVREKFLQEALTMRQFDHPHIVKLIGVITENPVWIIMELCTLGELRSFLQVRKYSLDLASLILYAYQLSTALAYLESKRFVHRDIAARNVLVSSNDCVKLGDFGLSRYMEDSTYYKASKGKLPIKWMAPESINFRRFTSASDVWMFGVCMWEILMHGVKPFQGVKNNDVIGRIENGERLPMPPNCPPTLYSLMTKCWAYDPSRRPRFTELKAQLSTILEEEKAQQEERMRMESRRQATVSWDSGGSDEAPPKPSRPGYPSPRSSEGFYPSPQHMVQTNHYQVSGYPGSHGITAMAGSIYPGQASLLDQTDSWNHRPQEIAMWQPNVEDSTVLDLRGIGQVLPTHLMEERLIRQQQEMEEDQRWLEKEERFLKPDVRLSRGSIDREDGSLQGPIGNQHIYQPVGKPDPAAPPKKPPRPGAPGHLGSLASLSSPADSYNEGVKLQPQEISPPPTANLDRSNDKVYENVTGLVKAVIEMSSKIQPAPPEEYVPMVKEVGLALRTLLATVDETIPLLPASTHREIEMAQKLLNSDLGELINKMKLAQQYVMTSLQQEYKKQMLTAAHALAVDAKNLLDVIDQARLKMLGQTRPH

[14] = test system: Fibrinogen (Alexa647-labelled); assay: Alexa647-fibrinogen binding to printed small molecules – biochemical, small-molecule microarray, 635/667 nm fluorescence, artefact control for SMM control-protein annotation, profiling panel (AID 1131); conditions: fibrinogen-A647 binding fluorescence, higher = more signal;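 note: z-score merges 667 nm fluorescence with per-spot signal-to-noise over triplicate slides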
[15] = target: Follistatin (Homo sapiens) (UniProt P19883); assay: FST protein binding to printed compounds – biochemical, small-molecule microarray, 635/667 nm fluorescence, primary screen (AID 1132); conditions: 635 nm fluorescence, higher = more signal
Chain of Follistatin (Homo sapiens) (P19883 whole entry, looked up): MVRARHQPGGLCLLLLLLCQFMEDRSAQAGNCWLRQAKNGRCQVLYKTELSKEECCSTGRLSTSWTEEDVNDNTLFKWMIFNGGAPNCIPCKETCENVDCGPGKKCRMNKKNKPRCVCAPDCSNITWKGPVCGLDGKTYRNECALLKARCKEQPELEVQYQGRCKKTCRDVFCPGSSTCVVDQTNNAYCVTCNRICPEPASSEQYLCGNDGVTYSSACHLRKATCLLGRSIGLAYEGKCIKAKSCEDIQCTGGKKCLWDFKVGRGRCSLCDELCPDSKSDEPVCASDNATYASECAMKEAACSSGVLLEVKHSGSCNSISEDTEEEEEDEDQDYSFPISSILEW

[16] = target: Fibroblast growth factor 2 (Homo sapiens) (UniProt P09038); assay: basic fibroblast growth factor binding to printed compounds – biochemical, small-molecule microarray, 635/667 nm fluorescence, primary screen (AID 1133); conditions: FGF2, fluorescence 635/667, higher = more signal
Chain of Fibroblast growth factor 2 (Homo sapiens) (P09038 whole entry, looked up): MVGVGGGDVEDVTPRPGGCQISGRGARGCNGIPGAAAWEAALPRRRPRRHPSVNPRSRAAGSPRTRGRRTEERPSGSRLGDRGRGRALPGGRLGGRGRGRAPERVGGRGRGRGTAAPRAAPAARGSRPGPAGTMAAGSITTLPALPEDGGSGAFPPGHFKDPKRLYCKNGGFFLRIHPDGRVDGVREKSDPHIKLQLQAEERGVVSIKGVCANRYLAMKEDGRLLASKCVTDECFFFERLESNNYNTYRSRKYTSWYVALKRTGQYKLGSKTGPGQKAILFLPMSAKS

[17] = JC-1 mitochondrial potential readout, lung cancer cells – cell-based, A549, JC-1 fluorescence, basal, 24 h, 100 nL, profiling panel (AID 1138); conditions: higher = more signal;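 note: A549 lung adenocarcinoma cells under basal conditions with no added stimulus; test concentration not given here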
[18] = test system: Lefty1; assay: Lefty1 protein binding to printed compounds – biochemical, small-molecule microarray, 635/667 nm fluorescence, primary screen (AID 1139); conditions: fluorescence 635/667, higher = more signal
[19] = test system: wheat germ agglutinin (Triticum aestivum), Alexa647-labelled; assay: Alexa647-WGA lectin binding to printed small molecules – biochemical, small-molecule microarray, 635/667 nm fluorescence, artefact control for SMM control-protein annotation, profiling panel (AID 1140); conditions: WGA-A647 binding, 635 nm fluorescence, higher = more signal;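 note: score merges 667 nm feature emission with signal to noise over triplicate slides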
[20] = target: Luciferin 4-monooxygenase (Photinus pyralis) (UniProt P08659); assay: inhibition of purified Photinus pyralis luciferase – biochemical, luminescence, purified enzyme, 2006 set, primary screen (AID 1141); conditions: purified firefly luciferase, SteadyGlo luminescence, 30 min; higher = more signal, called active from +8 up or from −8 down;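 note: cell-free assay with purified firefly luciferase at 100 ng per well in PBS; test concentration not given here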
Chain of Luciferin 4-monooxygenase (Photinus pyralis) (P08659 whole entry, looked up): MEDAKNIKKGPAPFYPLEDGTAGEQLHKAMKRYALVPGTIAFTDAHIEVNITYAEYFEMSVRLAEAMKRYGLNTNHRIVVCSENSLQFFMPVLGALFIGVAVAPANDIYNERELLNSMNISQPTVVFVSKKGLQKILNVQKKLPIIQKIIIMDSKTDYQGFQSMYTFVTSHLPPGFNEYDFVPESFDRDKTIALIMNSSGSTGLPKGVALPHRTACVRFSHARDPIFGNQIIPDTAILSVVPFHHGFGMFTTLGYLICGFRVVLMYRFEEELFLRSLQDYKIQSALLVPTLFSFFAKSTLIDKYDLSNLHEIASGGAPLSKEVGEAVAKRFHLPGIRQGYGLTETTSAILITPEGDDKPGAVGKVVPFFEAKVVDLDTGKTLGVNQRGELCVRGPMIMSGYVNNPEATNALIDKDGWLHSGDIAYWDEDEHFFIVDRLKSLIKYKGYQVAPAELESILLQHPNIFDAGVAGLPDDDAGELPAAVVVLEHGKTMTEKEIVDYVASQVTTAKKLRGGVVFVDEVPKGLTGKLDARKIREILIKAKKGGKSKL

Compound	composite z-score [1]	composite Z-score [2]	composite z-score [3]	composite z-score [4]	composite z-score [5]	composite z-score [6]	composite z-score [7]	composite z-score [8]	composite z-score [9]	composite z-score [10]	composite z-score [11]	composite z-score [12]	composite z-score [13]	composite z-score [14]	composite z-score [15]	composite z-score [16]	z-score [17]	composite z-score [18]	composite z-score [19]	z-score [20]
CCOC(=O)C[C@H]1[C@H](OC(=O)c2ccccc2-c2ccccc2)[C@@H](NC(=O)C2CCCCC2)c2cc(OCCCO)ccc2N1C(=O)Cc1ccc(OC)cc1	0.0179	-0.483 (inactive)	-0.046	-0.122	0.0935	0.0644	0.0035	-0.0019	-0.292	0.0384	0.0271	-0.525	0.559	-0.873	-0.211	-0.377	1.58	0.442	0.752	0.0079 (inactive)
O=C1O[C@H](c2ccccc2)[C@H](c2ccccc2)N2[C@H]1[C@@H](C(=O)NC[C@H](O)c1ccccc1)[C@]1(C(=O)Nc3ccc(C#CCCO)cc31)[C@H]2c1ccc(OCCO)cc1	0.834	0.182 (inactive)	0.0311	-0.0666	0.627	1.7	-0.0479	1.29	-0.327	1.08	1.32	1.2	0.693	0.738	0.743	0.134	-0.552	0.329	1.01	-2.02 (inactive)
CC(C)C[C@@H]1NC(=O)[C@@H]2C[C@H](C(=O)NCCCCCN)[C@H](c3ccc(O)cc3)N2C1=O	0.85	-0.285 (inactive)	-0.169	-0.102	0.577	1.48	0.17	1.33	0.25	1.17	0.854	1.15	0.269	0.761	1.43	1.66	-0.188	1.3	0.899	-0.348 (inactive)
COc1ccc([Si](C)(C)[C@H]2[C@H](CCO)O[C@@]3(C(=O)N(Cc4cccc(N5C(=O)COc6ccccc65)c4)c4ccccc43)[C@@H]2C)cc1	0.336	0.0953 (inactive)	-0.0343	0.0425	0.338	0.317	0.232	0.297	0.0083	0.567	0.354	-0.0131	-0.0804	0.0563	0.196	-0.032	1.17	-0.236	0.715	-1.17 (inactive)
COC(=O)[C@@]1(Cc2ccc(OC)cc2)[C@H]2c3cc(C(=O)N(C)C)n(C[C@H](O)CO)c3C[C@H]2CN1C(=O)c1ccccc1	0.956	-0.312 (inactive)	0.301	0.462	0.782	2.24	0.828	0.833	-1.29	0.863	0.396	1.2	1.17	0.904	0.291	-1.16	0.193	-0.908	1.34	0.543 (inactive)
CN1C(=O)C2C=CC(C(O)c3ccc(F)cc3)N(Nc3ccccc3)C2C1=O (stereo not given)	0.884	0.21 (inactive)	0.0562	-0.14	0.721	1.64	-0.481	0.57	-0.623	0.808	2.27	1.14	1.04	0.802	0.576	-0.319	-0.575	0.253	0.0088	-0.112 (inactive)
CCOC(=O)C1=C[C@@H](c2ccccc2)N(S(=O)(=O)c2ccc(C)cc2)[C@H]1c1ccccc1Cl	0.729	0.0277 (inactive)	0.112	0.23	0.389	1.66	0.772	1.26	0.359	0.752	0.857	1.17	1.6	0.86	0.761	0.414	1.53	0.838	0.778	0.86 (inactive)
CCOC(=O)C1=CC[C@@H](c2ccccc2C(F)(F)F)N(S(=O)(=O)c2ccc(C)cc2)[C@H]1c1ccc(C#N)cc1	0.733	-0.554 (inactive)	0.223	-0.0211	0.675	0.791	1.25	0.892	0.475	1.11	0.915	1.15	-0.0446	0.647	0.507	0.437	-1.92	-0.0373	1.08	1.47 (inactive)
COC(=O)[C@@]1(Cc2ccccc2N=[N+]=[N-])N=C(c2ccc(OCCCO)cc2)O[C@H]1c1ccccc1N=[N+]=[N-]	-0.908	0.332 (inactive)	0.149	0.0977	0.355	1.44	0.494	0.996	0.456	0.851	1.08	1.14	0.909	0.605	1.27	0.933	2.85	0.119	0.767	-5.01 (inactive)
COc1ccc([Si](C)(C)[C@@H]2[C@@H](CC(=O)N(CCO)Cc3ccccc3)O[C@]3(C(=O)N(Cc4cccc(N5C(=O)c6cccc7cccc5c67)c4)c4ccccc43)[C@H]2C)cc1	-0.0059	0.363 (inactive)	-0.124	-0.203	-0.199	0.135	0.0553	0.0019	0.432	1.04	0.63	-0.46	0.994	0.725	1.1	1.72	-0.538	0.972	0.369	0.187 (inactive)
Cn1cccc1C(O)C1C=CC2C(=O)NC(=O)C2N1Nc1ccc(Cl)cc1Cl (stereo not given)	1.04	0.589 (inactive)	0.569	0.403	0.731	2.79	1.26	1.29	-0.851	1.21	1.43	1.24	1.42	1.02	1.28	0.0937	-0.13	-0.207	1.15	-1.4 (inactive)
CN1C(=O)C2C=CC(C(O)COCc3ccccc3)N(N(c3ccccc3)c3ccccc3)C2C1=O (stereo not given)	0.319	0.453 (inactive)	0.227	-0.0173	0.412	1.62	0.0687	1.05	-0.571	0.671	0.087	1.19	0.75	0.56	0.265	-0.483	1.12	0.216	0.508	-1.06 (inactive)
Cc1ccc(S[C@]2(C(=O)O)CC(=O)N(C3Cc4ccccc4C3)[C@@H]2c2ccc(CO)cc2)cc1	0.0322	0.736 (inactive)	-0.102	-0.057	0.727	2.65	0.826	0.667	-1.8	-0.458	3.14	0.246	0.583	-0.428	-0.987	-0.306	0.225	-0.889	-0.339	-0.675 (inactive)
O=C1O[C@@H](c2ccccc2)[C@@H](c2ccccc2)N2[C@@H](c3ccccc3OCCO)[C@]3(C(=O)Nc4ccc(C#CCCO)cc43)[C@@H](C(=O)N3CCCCCCC3)[C@H]12	0.366	10.6 (active)	2.26	1.23	0.972	5.27	1.6	1.3	1.72	1.2	3.38	1.3	4.83	0.958	1.55	1.14	0.163	1.87	1.74	0.205 (inactive)
